Experimental data taken from PubChem BioAssay (NCATS).
Where “and” joins values, the source holds several entries; their conditions need not be identical. Equal entries are not always repeated. Where a SMILES comes first, the peptide text is derived from it. Bridges are numbered along the chain shown (N, C = ends). [ ]: non-standard residue; d: D form. The star is where a group is joined. X1 = CCC(C)C(N)C1=NC(C(=O)*)CS1; dOrn = NCCC[C@@H](N)C(=O)O

Assay: qHTS drug screen for cell cycle checkpoint inhibitors in PARPi-resistant BRCA-mutant ovarian cancer cell lines. (AID 1963452)
Conditions: PEO1/OlaR viability, CellTiter-Glo luminescence, 96 h; measured here: PEO1 parental Z-AUC; stronger effect = lower value
Procedure, shortened: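 PEO1, PEO4 and PEO1/OlaR ovarian cancer cells, 600 per well, exposed 96 h at 37C to a dilution series. Viability read by CellTiter-Glo luminescence, normalized to DMSO and empty wells; activity summarized as Z-AUC.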

| SMILES | Z-AUC |
| --- | --- |
| COc1ccc2cc(OCC3(C(=O)O)CN(C(=O)c4ccc(F)cc4)C3)ccc2c1 | -0.144 |
| Cc1nnc(C(C)C)n1C1CC2CCC(C1)N2CC[C@H](NC(=O)C1CCC(F)(F)CC1)c1ccccc1 (stereo partly drawn) | 1.65 and 0.521 |
| CCOC(=O)c1ccnc(CNCC(=O)N(CC)CCN(C)C)c1 | 0.751 |
| O=C(NCC(=O)N1CC[C@H](NC2CCC(O)(c3ccc(-c4ncccn4)cn3)CC2)C1)c1cccc(C(F)(F)F)c1 (stereo partly drawn) | -0.577 |
| CCNC(=O)CCC/C=C\C[C@@H]1[C@@H](/C=C/C(O)CCc2ccccc2)[C@@H](O)C[C@@H]1O (stereo partly drawn) | 1.41 |
| CCCCC(=O)OCC(=O)[C@]1(O)Cc2c(O)c3c(c(O)c2[C@@H](O[C@H]2C[C@H](NC(=O)C(F)(F)F)[C@H](O)[C@H](C)O2)C1)C(=O)c1c(OC)cccc1C3=O | -2.19 |
| CC1(C)O[C@@H]2C[C@H]3[C@@H]4CCC5=CC(=O)C=C[C@]5(C)[C@H]4[C@@H](O)C[C@]3(C)[C@]2(C(=O)CO)O1 | 1.46 |
| COc1cc(N2CCC(O)CC2)ccc1Nc1cc(Nc2ccccc2S(=O)(=O)C(C)C)c2cc[nH]c2n1 | 1.41 |
| CCCCN(CCCC)C(=O)CN1C[C@H](c2ccc3c(c2)OCO3)[C@@H](C(=O)O)[C@@H]1c1ccc(OC)cc1 | 0.661 |
| CCc1nc(C(N)=O)c(Nc2ccc(N3CCC(N4CCN(C)CC4)CC3)c(OC)c2)nc1NC1CCOCC1 | 0.97 |
| CCCOc1ccn2c(C(C)=O)cc(-c3ccccc3S(C)(=O)=O)c2c1 | 1.76 |
| CC(C)C(=O)OCC(=O)[C@@]12O[C@H](C3CCCCC3)O[C@@H]1C[C@H]1[C@@H]3CCC4=CC(=O)C=C[C@]4(C)[C@H]3[C@@H](O)C[C@@]12C | 0.238 |
| O=c1ccn([C@@H]2O[C@H](CO)[C@@H](O)[C@H]2O)c(=O)[nH]1 | 1.05 |
| CNc1nc(Nc2cnn([C@H]3CCN(C4COC4)C[C@@H]3F)c2Cl)ncc1C(F)(F)F | -0.0727 |
| CCN(c1cc(C#CCN2CCOCC2)cc(C(=O)NCc2c(C)cc(C)[nH]c2=O)c1C)C1CCC(N(C)CCOC)CC1 (stereo not drawn) | 1.88 |
| Cc1cc(C)cc(NC(=O)Cc2ccc(OC(C)(C)C(=O)O)cc2)c1 | -0.359 |
| C[C@H](CCC(=O)O)[C@H]1CC[C@H]2[C@@H]3[C@H](O)C[C@@H]4C[C@H](O)CC[C@]4(C)[C@H]3CC[C@]12C | 0.809 |

| SMILES | Z-AUC |
| --- | --- |
| COc1cc(N2CCC(N(C)C)CC2)ccc1Nc1ncc(Cl)c(Nc2ccccc2P(C)(C)=O)n1 | -1.75 |
| CCC(C)C(N)C1=NC(C(=O)N[C@@H](CC(C)C)C(=O)N[C@H](CCC(=O)O)C(=O)N[C@H](C(=O)N[C@H]2CCCCNC(=O)[C@H](CC(N)=O)NC(=O)[C@@H](CC(=O)O)NC(=O)[C@H](Cc3cnc[nH]3)NC(=O)[C@@H](Cc3ccccc3)NC(=O)[C@H]([C@@H](C)CC)NC(=O)[C@@H](CCCN)NC2=O)[C@@H](C)CC)CS1 (stereo partly drawn) (X1-L[dE]IK[dOrn]I[dF]H[dD]N; lactam 4-C) | 1.01 |
| O=C(O)c1cnn(-c2nc3cc(OC(F)(F)F)c(Cl)cc3[nH]2)c1 | -0.102 |
| Cc1c(-c2ccnn2C)cc(C(=O)NCc2ccc(S(C)(=O)=O)cn2)c(=O)n1-c1cccc(C(F)(F)F)c1 | -0.353 |
| O=C(Nc1cccnn1)N1CCC(=Cc2cccc(Oc3ccc(C(F)(F)F)cn3)c2)CC1 | -0.539 |
| N#Cc1ccnc(N2C(=O)CC[C@H]2C(=O)N(c2cncc(F)c2)[C@H](C(=O)NC2CC(F)(F)C2)c2ccccc2Cl)c1 | 1.11 |
| Cc1cccc(-c2[nH]c(CNc3ccccc3F)nc2-c2ccc3ncnn3c2)n1 | 0.223 |
| CN(NC(=O)CC(=O)NN(C)C(=S)c1ccccc1)C(=S)c1ccccc1 | 1.08 |
| Cc1ccc(C(=O)Nc2ccc(Oc3cc4cnn(C)c4cc3-c3cn[nH]c3)c(F)c2)c(=O)n1-c1ccc(F)cc1 | 0.144 |
| Nc1ccn([C@@H]2C(F)=C(CO)[C@@H](O)[C@H]2O)c(=O)n1 | -0.156 |
| COc1cc2c(Nc3ccc(Cl)c(Cl)c3F)ncnc2cc1OCC1C[C@@H]2CN(C)C[C@@H]2C1 (stereo partly drawn) | -0.529 |
| Cc1nc2c(-c3cnc(N)nc3)nc(N3CCOCC3)nc2n1C(C)C | -1.56 |
| Cc1cc(Nc2ncc(Cl)c(Nc3ccccc3S(=O)(=O)C(C)C)n2)c(OC(C)C)cc1C1CCNCC1 | -0.797 |
| CN1CC[C@@H](NC(=O)Nc2ccc(C#N)cc2)C[C@@H]1c1nc2ccccc2[nH]1 | 0.0879 |
| CC(C)N(C[C@H]1O[C@@H](n2cnc3c(N)ncnc32)[C@H](O)[C@@H]1O)C1CC(CCc2nc3ccc(C(C)(C)C)cc3[nH]2)C1 (stereo partly drawn) | 1.75 |
| CCS(=O)(=O)N1CCC([C@@H](C)n2c(C)c(C(=O)NCc3c(OC)cc(C)[nH]c3=O)c3ccccc32)CC1 | 0.682 |
| C=C1CC[C@@H]2[C@](C)(CO)[C@H](O)CC[C@@]2(C)[C@@H]1C/C=C1/C(=O)OC[C@H]1O | -0.159 |

Same assay, conditions: PEO1/OlaR viability, CellTiter-Glo luminescence, 96 h; measured here: PEO4 Z-AUC; stronger effect = lower value

| SMILES | Z-AUC |
| --- | --- |
| COc1ccc2cc(OCC3(C(=O)O)CN(C(=O)c4ccc(F)cc4)C3)ccc2c1 | 0.261 |
| Cc1nnc(C(C)C)n1C1CC2CCC(C1)N2CC[C@H](NC(=O)C1CCC(F)(F)CC1)c1ccccc1 (stereo partly drawn) | 1.24 and 0.375 |
| CCOC(=O)c1ccnc(CNCC(=O)N(CC)CCN(C)C)c1 | 0.779 |
| O=C(NCC(=O)N1CC[C@H](NC2CCC(O)(c3ccc(-c4ncccn4)cn3)CC2)C1)c1cccc(C(F)(F)F)c1 (stereo partly drawn) | -0.816 |
| CCNC(=O)CCC/C=C\C[C@@H]1[C@@H](/C=C/C(O)CCc2ccccc2)[C@@H](O)C[C@@H]1O (stereo partly drawn) | 1.49 |
| CCCCC(=O)OCC(=O)[C@]1(O)Cc2c(O)c3c(c(O)c2[C@@H](O[C@H]2C[C@H](NC(=O)C(F)(F)F)[C@H](O)[C@H](C)O2)C1)C(=O)c1c(OC)cccc1C3=O | -1.93 |
| CC1(C)O[C@@H]2C[C@H]3[C@@H]4CCC5=CC(=O)C=C[C@]5(C)[C@H]4[C@@H](O)C[C@]3(C)[C@]2(C(=O)CO)O1 | 0.804 |
| COc1cc(N2CCC(O)CC2)ccc1Nc1cc(Nc2ccccc2S(=O)(=O)C(C)C)c2cc[nH]c2n1 | 0.959 |
| CCCCN(CCCC)C(=O)CN1C[C@H](c2ccc3c(c2)OCO3)[C@@H](C(=O)O)[C@@H]1c1ccc(OC)cc1 | 0.129 |
| CCc1nc(C(N)=O)c(Nc2ccc(N3CCC(N4CCN(C)CC4)CC3)c(OC)c2)nc1NC1CCOCC1 | 0.904 |
| CCCOc1ccn2c(C(C)=O)cc(-c3ccccc3S(C)(=O)=O)c2c1 | 1.78 |
| CC(C)C(=O)OCC(=O)[C@@]12O[C@H](C3CCCCC3)O[C@@H]1C[C@H]1[C@@H]3CCC4=CC(=O)C=C[C@]4(C)[C@H]3[C@@H](O)C[C@@]12C | -0.69 |
| O=c1ccn([C@@H]2O[C@H](CO)[C@@H](O)[C@H]2O)c(=O)[nH]1 | 0.867 |
| CNc1nc(Nc2cnn([C@H]3CCN(C4COC4)C[C@@H]3F)c2Cl)ncc1C(F)(F)F | 0.0395 |
| CCN(c1cc(C#CCN2CCOCC2)cc(C(=O)NCc2c(C)cc(C)[nH]c2=O)c1C)C1CCC(N(C)CCOC)CC1 (stereo not drawn) | 1.36 |
| Cc1cc(C)cc(NC(=O)Cc2ccc(OC(C)(C)C(=O)O)cc2)c1 | -0.00799 |
| C[C@H](CCC(=O)O)[C@H]1CC[C@H]2[C@@H]3[C@H](O)C[C@@H]4C[C@H](O)CC[C@]4(C)[C@H]3CC[C@]12C | 0.917 |

| SMILES | Z-AUC |
| --- | --- |
| COc1cc(N2CCC(N(C)C)CC2)ccc1Nc1ncc(Cl)c(Nc2ccccc2P(C)(C)=O)n1 | -1.64 |
| CCC(C)C(N)C1=NC(C(=O)N[C@@H](CC(C)C)C(=O)N[C@H](CCC(=O)O)C(=O)N[C@H](C(=O)N[C@H]2CCCCNC(=O)[C@H](CC(N)=O)NC(=O)[C@@H](CC(=O)O)NC(=O)[C@H](Cc3cnc[nH]3)NC(=O)[C@@H](Cc3ccccc3)NC(=O)[C@H]([C@@H](C)CC)NC(=O)[C@@H](CCCN)NC2=O)[C@@H](C)CC)CS1 (stereo partly drawn) (X1-L[dE]IK[dOrn]I[dF]H[dD]N; lactam 4-C) | 0.703 |
| O=C(O)c1cnn(-c2nc3cc(OC(F)(F)F)c(Cl)cc3[nH]2)c1 | -0.0473 |
| Cc1c(-c2ccnn2C)cc(C(=O)NCc2ccc(S(C)(=O)=O)cn2)c(=O)n1-c1cccc(C(F)(F)F)c1 | -0.364 |
| O=C(Nc1cccnn1)N1CCC(=Cc2cccc(Oc3ccc(C(F)(F)F)cn3)c2)CC1 | -0.803 |
| N#Cc1ccnc(N2C(=O)CC[C@H]2C(=O)N(c2cncc(F)c2)[C@H](C(=O)NC2CC(F)(F)C2)c2ccccc2Cl)c1 | 1.26 |
| Cc1cccc(-c2[nH]c(CNc3ccccc3F)nc2-c2ccc3ncnn3c2)n1 | -0.0692 |
| CN(NC(=O)CC(=O)NN(C)C(=S)c1ccccc1)C(=S)c1ccccc1 | 1.36 |
| Cc1ccc(C(=O)Nc2ccc(Oc3cc4cnn(C)c4cc3-c3cn[nH]c3)c(F)c2)c(=O)n1-c1ccc(F)cc1 | -0.211 |
| Nc1ccn([C@@H]2C(F)=C(CO)[C@@H](O)[C@H]2O)c(=O)n1 | -0.408 |
| COc1cc2c(Nc3ccc(Cl)c(Cl)c3F)ncnc2cc1OCC1C[C@@H]2CN(C)C[C@@H]2C1 (stereo partly drawn) | -0.609 |
| Cc1nc2c(-c3cnc(N)nc3)nc(N3CCOCC3)nc2n1C(C)C | -1.63 |
| Cc1cc(Nc2ncc(Cl)c(Nc3ccccc3S(=O)(=O)C(C)C)n2)c(OC(C)C)cc1C1CCNCC1 | -0.548 |
| CN1CC[C@@H](NC(=O)Nc2ccc(C#N)cc2)C[C@@H]1c1nc2ccccc2[nH]1 | -1.25 |
| CC(C)N(C[C@H]1O[C@@H](n2cnc3c(N)ncnc32)[C@H](O)[C@@H]1O)C1CC(CCc2nc3ccc(C(C)(C)C)cc3[nH]2)C1 (stereo partly drawn) | 1.7 |
| CCS(=O)(=O)N1CCC([C@@H](C)n2c(C)c(C(=O)NCc3c(OC)cc(C)[nH]c3=O)c3ccccc32)CC1 | -0.124 |
| C=C1CC[C@@H]2[C@](C)(CO)[C@H](O)CC[C@@]2(C)[C@@H]1C/C=C1/C(=O)OC[C@H]1O | 0.023 |
